The values that follow come from paper PMC7819943, “Rice protein-binding microarrays: a tool to detect cis-acting elements near promoter regions in rice”.

In all, about 68,000 sequences were measured (“fluorescence intensity (a.u.)”: median about 9,100, highest 2% from about 16,000 on). Many of the other results were omitted from the sample, so the highest values are more common in it than they were.

OsWRKY34, sequence (Q0JBA9 entry or part of it): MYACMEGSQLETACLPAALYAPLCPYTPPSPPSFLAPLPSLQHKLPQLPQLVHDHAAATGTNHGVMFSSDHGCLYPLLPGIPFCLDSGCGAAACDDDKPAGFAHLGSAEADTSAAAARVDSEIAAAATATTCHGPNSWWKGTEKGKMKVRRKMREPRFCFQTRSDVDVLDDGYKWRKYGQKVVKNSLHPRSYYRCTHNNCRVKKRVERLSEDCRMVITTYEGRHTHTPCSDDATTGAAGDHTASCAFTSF

In the assay the target is OsWRKY34 (Oryza sativa, UniProt Q0JBA9 1-250). The assay is described as follows: protein-binding microarray (RPBM); PBS, 2% BSA, 51.3 ng/ul salmon testes DNA, 50 uM zinc acetate, 200 nM TF, 25 C, 1 h; high values mean tight binding. To be noted: protein: recombinant; tags: N-terminal polyhistidine and DsRed monomer fusion (pET32a); label: CyDye5-dUTP incorporated in the synthesized complementary strand; 3' TTTTT single-stranded linker to array surface; dsDNA, one strand shown. The method in brief:
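Transcription factors were made in E. coli BL21-CodonPlus as N-terminal fusions to a polyhistidine tag and DsRed, then purified on Ni–NTA. After primer extension with Cy5-dUTP and blocking with 2% BSA, a custom Agilent array was exposed for 1 h at 25 °C to 200 nM protein in PBS, 2% BSA, salmon testes DNA and 50 µM zinc acetate. Washed arrays were scanned on an Axon 4000B, and the binding signal is per-feature fluorescence intensity in arbitrary units.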
Turning to “CAAAGGTTCTAATGTTTGACCTCATTCTTATCTAAAACGACGGAGTCACCTAGTGCAG”, the binding signal is 9440 fluorescence intensity (a.u.).

As for “ACGGGGACAGGGAGAGGAGCGGGGATTTTGTGGCGGGAGACGGAGTCACCTAGTGCAG”, the binding signal is 9460 fluorescence intensity (a.u.).

Regarding “CTCTCGCGCGAGATGTCCGTGACTCTCTTTTCGTTTACACCGGAGTCACCTAGTGCAG”, the binding signal is 8420 fluorescence intensity (a.u.).

Consider “AGATTTGGTTTTTTAGGCCGGTTTTTCGTTTTGTCGCCCTCGGAGTCACCTAGTGCAG”, for which the binding signal was 8750 fluorescence intensity (a.u.).

In the case of “TCCTCGCGTTCTTTTTCTCCACCGAGACCACCGGCGCTCTCGGAGTCACCTAGTGCAG”, the binding signal was 9050 fluorescence intensity (a.u.).

For the sequence “TCATTGCTCTCTGTGTTTCTCCGCTATGCCGCCACGTCTTCGGAGTCACCTAGTGCAG”, the binding signal was 16700 fluorescence intensity (a.u.).

“CGCAGAACACGTTTCCCAAATCTTGTACTACTACGTACTACGGAGTCACCTAGTGCAG”: the binding signal is 9170 fluorescence intensity (a.u.).

“TTTTAAGTATAATTTCTCTATAATTTGACAATGTGGTGCTCGGAGTCACCTAGTGCAG”: the binding signal was 8550 fluorescence intensity (a.u.).

As for “ATTGAGATAGAGGGAGTGGTTGGGATGGTGAAGTTGCTATCGGAGTCACCTAGTGCAG”, the binding signal was 9450 fluorescence intensity (a.u.).

For the sequence “CCGTTGACTTTTTAGTACGTGTTTGATTCATTCTTAAATACGGAGTCACCTAGTGCAG”, the binding signal was 16200 fluorescence intensity (a.u.).

As to “AATTCGGGGTTTGGGGCCGCGGAGGGGTGCTTACGTGAGTCGGAGTCACCTAGTGCAG”, the binding signal was 15100 fluorescence intensity (a.u.).

Turning to “TCCGTATTTTAATGTATGACGCCGTTGACTTTTTATCCAACGGAGTCACCTAGTGCAG”, the binding signal was 21400 fluorescence intensity (a.u.).

Take “CCGCTCCGTTTTGTGTCGTTTTGTGTATTTTCTCCACTCACGGAGTCACCTAGTGCAG”: the binding signal is 17400 fluorescence intensity (a.u.).

In the case of “TATAATTTTGTGCTAATATGCATTTTCCTTGTTTTGTTTACGGAGTCACCTAGTGCAG”, the binding signal was 11300 fluorescence intensity (a.u.).

On to “CCTGCCGTTTTCTTTTTCTTTTTCTTTCCTTTTCCTTTTTCGGAGTCACCTAGTGCAG”, for which the binding signal is 17000 fluorescence intensity (a.u.).

Turning to “CTTGTGGCTTGTGCAATTCTGTTTCATCGAGTTTGTTAACCGGAGTCACCTAGTGCAG”, the binding signal was 8830 fluorescence intensity (a.u.).

Consider “CCACCACGGACTCCGCCGCCGCTCCCGCCACCGCCACATCCGGAGTCACCTAGTGCAG”, for which the binding signal was 10600 fluorescence intensity (a.u.).

On to “GGAGCATGTTCAACCATTCATTGTTTTCTCTATTGCATAACGGAGTCACCTAGTGCAG”, for which the binding signal is 8070 fluorescence intensity (a.u.).

With “TTTTTTTGCTTTTTCACTATTTTTTTATTTTGACGGACGACGGAGTCACCTAGTGCAG”, the binding signal is 9300 fluorescence intensity (a.u.).

For “GTCAAGAATGTGCTAAAAAGTCAACGGTGTCAAACAGTTTCGGAGTCACCTAGTGCAG”, the binding signal is 10600 fluorescence intensity (a.u.).

For “GGGTGTAATTTTTGTTTTACATGTACGGAATTTTTTACTCCGGAGTCACCTAGTGCAG”, the binding signal is 10800 fluorescence intensity (a.u.).

Consider “TGTGCCCGCTGCGCCAAGGGCTACGCCGTCCAGTCCGACTCGGAGTCACCTAGTGCAG”, for which the binding signal was 48500 fluorescence intensity (a.u.).

Take “ACGCACCAACCGTCCCTCTTTCGCTCACACTCTTCCTTCCCGGAGTCACCTAGTGCAG”: the binding signal was 9700 fluorescence intensity (a.u.).

Take “TCTCCCCTTTCTGCTTCTGCTGCTTCTCCCTTTCCCTCTCCGGAGTCACCTAGTGCAG”: the binding signal was 8200 fluorescence intensity (a.u.).

On to “CCATCGCCATTGACACGGACACCTTACCTGTCACAAAGAACGGAGTCACCTAGTGCAG”, for which the binding signal is 8160 fluorescence intensity (a.u.).

Turning to “TGGCTGAGCTTCTTTGCGTGTTCTTGTTTGGGTTTTGGGGCGGAGTCACCTAGTGCAG”, the binding signal is 18700 fluorescence intensity (a.u.).

Regarding “AGGGTTTGTTTGTTTATTTGTTTGTTTGATCGGTGTGGGGCGGAGTCACCTAGTGCAG”, the binding signal is 13300 fluorescence intensity (a.u.).

As for “GACCTTTACTTTTTCATCCTACCTAAATGCATATTCCAATCGGAGTCACCTAGTGCAG”, the binding signal was 9320 fluorescence intensity (a.u.).

Consider “ACACCGCACCGCCGCAATCGTTGGCACAAGCTACAACCCTCGGAGTCACCTAGTGCAG”, for which the binding signal is 8540 fluorescence intensity (a.u.).

As for “GTGTTTGGTTGGGTAATTTTGCAGGTGTTGCTCGTCAATTCGGAGTCACCTAGTGCAG”, the binding signal was 10200 fluorescence intensity (a.u.).

For “ACGCCGTTGACTTTTTTAAACATGTTTGACTGTTCGTCTTCGGAGTCACCTAGTGCAG”, the binding signal was 38200 fluorescence intensity (a.u.).

For the sequence “TGTGGTGCGTGCCGCGTGCGGGAGGGCAGGGTGAGGTGAGCGGAGTCACCTAGTGCAG”, the binding signal was 8810 fluorescence intensity (a.u.).

Regarding “ACAATTCACAAACGAACCTCTGCTGTTAGCCGCCTCTTTCCGGAGTCACCTAGTGCAG”, the binding signal is 8190 fluorescence intensity (a.u.).

With “TATCGTGCTTCCATGTGCACAGATCGATCAAACTCGCATGCGGAGTCACCTAGTGCAG”, the binding signal is 9270 fluorescence intensity (a.u.).

For the sequence “AGCAGTTAACCCACCGTACAACAAAATCAATCAGTTTCTTCGGAGTCACCTAGTGCAG”, the binding signal was 8270 fluorescence intensity (a.u.).

For the sequence “GATAGTGTCCCACGCATGCGTCCACGAGTCCTCGACGCAACGGAGTCACCTAGTGCAG”, the binding signal was 9120 fluorescence intensity (a.u.).

Regarding “TATGTGTTTTTTGCCGATTAAATTATTACGGGATATATAACGGAGTCACCTAGTGCAG”, the binding signal is 9680 fluorescence intensity (a.u.).

For the sequence “TTTTTCCGTGTGTGTCGTTTCGTTCTTGTTTGTTCGGGTCCGGAGTCACCTAGTGCAG”, the binding signal was 12400 fluorescence intensity (a.u.).

For “GTCTTCCCCTAGCGCCGCCGCCTCCACCTCCGCCGCCGTCCGGAGTCACCTAGTGCAG”, the binding signal was 8700 fluorescence intensity (a.u.).

Take “TCCATCAGTTTTGTGAACTCTGTCTGTCACTCGCTCAGCACGGAGTCACCTAGTGCAG”: the binding signal was 8940 fluorescence intensity (a.u.).

As to “ATCTTAACCGCAACAGCTTTGCATCTTTTTAGTACCTATTCGGAGTCACCTAGTGCAG”, the binding signal was 8170 fluorescence intensity (a.u.).

For “AATAAAGTTGGGTGGTTGGGGCGCGCGATAGGAGTAAATCCGGAGTCACCTAGTGCAG”, the binding signal was 17400 fluorescence intensity (a.u.).
